The results in this text go back to PubChem BioAssay (NCATS).

Inconclusive results are not listed. Unmarked numbers belong to inactive results. Activity calls are given as the source filed them. Calls follow the shape of the dose curve; as a rule, active = well fitted inhibition curve with a large enough effect; inconclusive = small, poorly fitted or top-dose-only effect; inactive = flat fitted curve, though single readings scatter.
% is scaled to controls: 0 for no effect and ±100 for the full control effect; potency is read from the fitted curve at half-maximal effect.

This assay relates to CRL-7250. The experiment in a line: Cytotoxic Profiling of Annotated Libraries Using Quantitative High-Throughput Screening (AID 1296008). Also: nearly all actives have a fitted effect of over 60% in size. The note with it: Five cell lines viability, CellTiter-Glo ATP luminescence, 48-72 h; max response: hits give low values. In outline:
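Cytotoxicity was measured as CellTiter-Glo ATP luminescence, read after 10 min at room temperature. Compound treatment of the cells lasted 48 or 72 hr at 37 degrees Celsius in a qHTS format.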
In general terms: Cellular ATP, detected with luciferase, serves as a proxy for viable cell number.
Take `CN(CC1COCCO1)S(=O)(=O)Nc1ccc2ccc3ncc(-c4cnn(C)c4)cc3c(=O)c2c1` (stereo unspecified): the Potency was 5800 nM (active).
On the same count and under the same terms, in the case of `CNc1cccc(CCOc2ccc3c(c2)CN(CC(F)(F)F)C(=O)[C@H](CC(=O)O)C3)n1` it was 82 nM (active).
For the molecule `COc1cccc(NCCC2(c3ccccc3)CC(C)(C)OC(C)(C)C2)c1`, the max response was -3.59%.
With `CO[C@@H]1CC(OC2CCC3(C)C(CCC45CCC(C6=CC(=O)OC6)C(C)(CCC43)C5=O)C2)O[C@H](C)[C@@H]1O[C@@H]1O[C@H](CO[C@@H]2O[C@H](CO)[C@@H](O)[C@H](O)[C@H]2O)[C@@H](O)[C@H](O)[C@H]1O` (stereo partly specified), the Potency was 2460 nM (active).
Regarding `O=C(CNC(=O)c1cccc(C(F)(F)F)c1)N[C@@H]1CCN(Cc2ccc(Cl)cc2)C1`, the max response was -11.8%.
Take `NC(=O)N1CCC(CC(=O)N2CCC(C3c4ncc(Br)cc4CCc4cc(Cl)cc(Br)c43)CC2)CC1` (stereo unspecified): the max response is -10.9%.
For `OC[C@H]1O[C@@H](OC/C=C/c2ccc(O)cc2)[C@H](O)[C@@H](O)[C@@H]1O`, the max response is -28.9%.
Consider `Cc1c(C(=O)Nc2ccc(N3CCC(N4CCOCC4)CC3)c(C#N)c2)cnn1-c1ccc(Cl)cc1`, for which the Potency is 1160 nM (active).
In the case of `Fc1ccc(N2CCCCC2)c(NC(=S)c2ccncc2)c1`, the max response was 3.95%.
On to `COc1ccccc1C(=O)Nc1cc2c(cc1N1CCCC1)n(C)c(=O)n2C`, for which the max response is -29%.
Turning to `C/C=C/C=C/C=C/C(=O)O[C@@H]1C=C2COC(=O)[C@]2(O)[C@@]2(C)CCCC(C)(C)[C@H]12`, the max response is -25.9%.
